In the library only some 10% were active in any assay of this set; here they are far more common.
3T3 cytotox: cytotoxic compounds in NIH 3T3 cells; NIH 3T3 viability, CellTiter-Glo ATP luminescence, 48-72 h; Potency, µM (top dose mostly 96.7 µM), inactives show at the top dose activity change, negative = cytotoxicity, actives largely listed as inhibitors; 4.3% of 94,000 active; further: nearly all actives have a fitted effect of over 55% in size
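ATP-dependent luminescence (CellTiter-Glo) served as the viability signal for NIH 3T3 cells treated with compound for 48 or 72 hr at 37 °C.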
NPR1 antag: antagonists of human natriuretic peptide receptor Npr1; HEK293 hNpr1 GloSensor cGMP, ANP-stimulated luminescence; P16066; Potency, µM (series often up to 46.3 µM), for inactives: top-dose activity change, negative = inhibition, usual class: inhibitors; 1.6% of 76,000 active; calls by dose curve; further: nearly all actives have a fitted effect of over 60% in size
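Compound pre-incubated 30 min at room temperature on GloSensor-loaded HEK293 cells stably carrying hNpr1 and the pGS-40F cGMP biosensor. Stimulation uses hNppA at 0.1 nM final; luminescence is taken at baseline and 20 min post-agonist.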
GPT2 inh: GPT2 alanine aminotransferase inhibition | Q8TD30 | Potency, µM (series often up to 57.7 µM), for inactives: at the top dose activity change, negative = inhibition, usual class: inhibitors | AID 1671188 | 0.25% of 100,000 active | Recombinant GPT2, coupled pyruvate oxidase/HRP Amplex Red fluorescence; further: nearly all actives have a fitted effect of over 60% in size
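Fluorescence read-out: pyruvate from GPT2 turnover coupled to pyruvate oxidase, HRP and Amplex Red (0.2mM ThPP, 0.2U/mL PO and HRP, 50uM Amplex final). Substrates 250uM a-KG, 2mM L-alanine; enzyme 10ng/uL; 30 min RT.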
HEK293 tox: cytotoxic compounds in HEK 293 cells. HEK 293 viability, ATP luminescence (CellTiter-Glo), 48-72 h. Potency, µM (titrated, usually from 115 µM), for the others: top-dose activity change, negative = cytotoxicity, hits mostly inhibitors. 6.6% of 94,000 active. AID 1345083; further: nearly all actives have a fitted effect of over 60% in size
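qHTS cytotoxicity; HEK 293, 250 cells/well; compound pinned; 48 or 72 hr, 37 degree Celsius, 5% CO2, 95% humidity; CellTiter-Glo, 10 min RT; luminescence (ATP).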
FLuc inh: inhibitors of firefly (Photinus pyralis) luciferase; purified P. pyralis luciferase, luminescence, biochemical; Potency, µM (doses to about 115 µM), most hits filed as inhibitors; 2.5% of 76,000 active; further: nearly all actives have a fitted effect of over 65% in size
Target sequence (P08659 whole entry, looked up): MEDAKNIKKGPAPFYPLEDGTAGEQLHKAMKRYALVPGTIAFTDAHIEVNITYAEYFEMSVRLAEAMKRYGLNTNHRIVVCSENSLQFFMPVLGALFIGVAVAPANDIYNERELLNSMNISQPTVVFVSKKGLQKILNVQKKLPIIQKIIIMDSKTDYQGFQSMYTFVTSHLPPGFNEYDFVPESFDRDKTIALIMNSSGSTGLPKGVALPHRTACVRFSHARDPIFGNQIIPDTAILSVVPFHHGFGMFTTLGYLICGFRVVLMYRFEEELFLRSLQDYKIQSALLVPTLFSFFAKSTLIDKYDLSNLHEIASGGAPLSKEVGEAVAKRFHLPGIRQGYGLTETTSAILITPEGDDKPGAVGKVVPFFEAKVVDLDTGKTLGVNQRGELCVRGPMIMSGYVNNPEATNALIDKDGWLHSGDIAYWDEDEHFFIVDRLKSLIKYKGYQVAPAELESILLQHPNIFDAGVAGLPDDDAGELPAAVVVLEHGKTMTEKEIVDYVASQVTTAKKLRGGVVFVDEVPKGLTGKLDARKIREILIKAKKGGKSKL
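Luminescence read by CCD imaging after purified firefly luciferase (10nM final) was added to substrate buffer holding 10uM D-luciferin and 10uM ATP, pH 7.5, pre-dosed with compound.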
An asterisk follows results filed as active; i = inactive; ? = inconclusive; · = no result shown; ! = not confirmed by another sample; [ ] = remark or other dose. Unless noted, the call rests on the fitted dose curve; in most records, active means well fitted curve in the direction sought with a large enough effect; inconclusive means small, poorly fitted or top-dose-only effect, or another doubt; inactive means no such curve, though single readings can be large; an effect the other way counts as inactive or inconclusive. On the % scale 0 is the no-effect control and ±100 the full control effect; potency means the concentration at half of the fitted maximal effect.

SMILES | 3T3 cytotox | NPR1 antag | GPT2 inh | HEK293 tox | FLuc inh
COc1ccccc1-c1cccc(CN2CCC(NC(=O)Nc3ccccc3)CC2)c1 | 18µM* | · | ? | 22µM* | ·
Cc1nn2c(c1-c1cccnc1N1CCOCC1)N(Cc1ccc3c(c1)CCO3)CCC2 | 45µM* | -19%[70.6 µM] | 5%[88.5 µM] | -23%[172 µM] | i
COC1C(=O)N(C2CCN(S(=O)(=O)c3cccc(F)c3)CC2)C12CCOCC2 (stereo not given) | -11% | -2% | -9% | -1% | i
CC1=C[C@@H](CNC(=O)CC(C)(C)CC(=O)O)[C@H](C(C)C)C[C@H]1Cc1nc2ccc(F)cc2[nH]1 | -1% | 3% | i | -4% | i
Cc1ccc(Nc2cc(-c3cccc(N4C(=O)c5ccccc5C4=O)c3)ncn2)cc1NS(C)(=O)=O | · | · | -29% | · | ·
CCN1c2cc(C(=O)Nc3ccc(SC)cc3)ccc2C(=O)N2CCCCC21 (stereo not given) | 40µM* | -25% | i | ? | ?
COc1ccc(N2CCN(c3cc(C4CC(N)C4)nc(N)n3)CC2(C)C)cc1 (stereo not given) | 22µM* | -24% | -5%[11.5 µM] | 22µM* | i
Cc1cc(C(=O)N2CCc3c(nc[nH]c3=O)C2)c2cc(Cl)ccc2n1 | i | -3% | 2% | i | i
O=C(NC1CCCCC1)N1CCc2nn(CC3CC3)c(=O)n2CC1 | -16% | 2% | -17% | -25% | i
O=C1c2cc(N3CCOCC3)nc(-c3ccccc3)c2CN1Cc1ccccc1 | 32µM* | ? | 3%[88.5 µM] | 50µM* | i
COC(=O)c1ccc2nc(C[C@@H]3C[C@@H](C(C)C)[C@H](CNC(=O)CN(C)C)C=C3C)[nH]c2c1 | ? | 1% | -3% | 35µM* | i
COc1ccc(CC(=O)N[C@H]2C[C@@H](c3nc(-c4ccc5ccccc5c4)no3)N(C)C2)cc1 | -5% | -16% | i | -13% | 40µM*
COc1ccccc1OCc1nnc(C(=O)N2CCC[C@@H]2C(c2ccccc2)c2ccccc2)n1-c1ccccc1 | -28% | -8% | -2% | ? | i
O=C(C1CCOCC1)N1CCC(N2C(=O)C3(CCCC3)C2c2ccccc2)CC1 (stereo not given) | -11% | · | 2% | -5% | ·
COc1ccc(NC(=O)NC[C@H]2COCc3nc4ccccc4n32)cc1 | ? | 3%[70.6 µM] | 4%[88.5 µM] | -14%[172 µM] | 89µM*
CN1CCOc2c(C(=O)NCCc3cnc[nH]3)cc(-c3cccc4[nH]ccc34)cc21 | 89µM* | -1%[70.6 µM] | i | ? | ?
Cc1ccc(-c2cc(N3CCCN(C(=O)c4cccs4)CC3)n[nH]2)cc1C | -23% | -14% | ? | ? | ?
CNC(=O)C1CCCN(Cc2cccc(-c3ccc(F)cc3F)c2)C1 (stereo not given) | ? | · | i | 63µM* | ·
Cc1cc(CN2CCC(Cc3ccc(F)cc3)CC2)n(C)n1 | ? | ? | -12% | 40µM* | i
O=C1CC2(CCN(C(=O)C3CCCN3C(=O)NC3CCCC3)CC2)Oc2ccccc2N1 (stereo not given) | -6% | · | 0% | i | ·
Cc1cc(C)cc(-c2ccc(CN3CCCC(NC(=O)Nc4ccccc4)C3)cc2)c1 (stereo not given) | 10µM* | · | i | ? | ·
Cc1ccc(C(=O)N2CCC23Cc2ccccc2NC3=O)cc1 (stereo not given) | -18%[138 µM] | 0%[70.6 µM] | i | 100µM* | i
N#Cc1cccc(CN2CCOC[C@H]2c2ncc(-c3ccc(F)cc3)[nH]2)c1 | ? | 0%[70.6 µM] | i | 63µM* | i
Cc1ccc(-c2cc(N3CCCN(C(=O)Cc4ccccc4Cl)CC3)n[nH]2)cc1C | 40µM* | -3% | ? | ? | ?
COc1ccc(Nc2ccnc(N3CCN(C(=O)c4cccc(Cl)c4)CC3)n2)cc1 | 28µM* | · | -8% | 28µM* | ·
SMILES | 3T3 cytotox | NPR1 antag | GPT2 inh | HEK293 tox | FLuc inh
Cc1csc(NC(=O)c2nc3c(o2)CCN(Cc2c(C)noc2C)CC3)n1 | 50µM* | -1%[70.6 µM] | -7%[88.5 µM] | -26%[172 µM] | 63µM*
CCCC(=O)Nc1ccc2c(N3CCOCC3)ncnc2c1 | ? | 4% | 0% | -14% | i
CCOc1ccc(CC(=O)N2CCCN(S(C)(=O)=O)c3ccccc32)cc1OCC | -13% | 7% | -7% | -13% | i
CCN(CC)C(=O)C[C@@H]1CCNC[C@@H]1Cc1cc(CC2CCCCC2)on1 | 25µM* | 3%[70.6 µM] | -3%[88.5 µM] | 71µM* | i
Cc1cccc(-c2nc3cc(C(=O)NCc4cccs4)ccc3o2)n1 | ? | · | i | ? | ·
Cc1ccc2c(c1)N1C(=O)OC[C@@H]1CCN(C(=O)c1ccc(C(F)(F)F)cc1)C2 | 2%[138 µM] | -18%[70.6 µM] | 1%[88.5 µM] | -6%[172 µM] | i
COc1ccc(C)cc1NC(=O)CCC[C@@H]1[C@H]2CCCN3CCC[C@@H](CN1Cc1cccnc1)[C@@H]23 | 4% | 3% | i | 2% | i
Cc1ccccc1NC(=O)N1C[C@@H](F)C[C@H]1C(=O)N1CCCCC1 | i | 0% | i | ? | i
Cc1ccc(C(CC(=O)N2CCC(C)CC2)c2cn(C)c3ccccc23)cc1 (stereo not given) | -26% | -9% | -6% | -15% | i
Cc1ccccc1-c1nccn2c(C3CN(Cc4ccc(O)cc4)C3)ncc12 | 79µM* | 4%[70.6 µM] | -10%[88.5 µM] | ? | i
Oc1cc(-c2cccc(Cl)c2)cc2c1OCCN(Cc1noc(C3CC3)n1)C2 | ? | -3% | ? | ? | i
Cc1ccc(NC(=O)Cn2ccn3nc4c(c3c2=O)CCCCC4)c(C)c1 | -26% | -2% | 4% | -15% | ?
CCc1cccc2c(C(CC(=O)NCc3ccc4c(c3)OCO4)c3ccc(OC)c(OC)c3)c[nH]c12 (stereo not given) | ? | -21% | -3% | 35µM* | i
O=C(c1ccccc1F)N1CCN(C(=O)c2nc3cccnc3n(CCc3ccccc3)c2=O)CC1 | ? | · | -17% | ? | ·
COCC(=O)NC[C@H]1CCN(Cc2scnc2C)C[C@H]1N(C)C | -7% | 5% | 3% | 3% | i
COc1ccc(Nc2ccnc(N3CCC(C(=O)N4CCN(Cc5ccccc5)CC4)CC3)n2)cc1 | ? | · | i | 32µM* | ·
COCC1CN(C(C)=O)CC12CCN(S(=O)(=O)Cc1ccc(F)cc1)CC2 (stereo not given) | -5% | -8% | i | 2% | i
COc1ccc(C2(C(=O)N3CCN(c4ccccn4)CC3)CCOCC2)cc1 | ? | · | -7% | i | ·
